Where “and” joins values, the source holds several entries; their conditions need not be identical. Equal values may be shown once. Calls of active or inactive are those of the source. Unless noted, no stated cut-off is given here; in the data, active means parasite load remaining mostly below about 12% (no sharp cut-off); inactive means mostly above about 10%.
Tests used:
[1] = liver-stage malaria parasite growth inhibition, primary screen, cell-based, HepG2, luciferase luminescence, HepG2 viability (AID 624349);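 further: 100% = mean of DMSO negative control wells on the same plate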; conditions: P. berghei liver stage in HepG2, luciferase luminescence, concentration not given here; parasite load remaining: stronger effect = lower value; viability: measured here: HepG2 viability without parasites
[2] = stimulators of nuclear beta-catenin in C2C12, primary screen, imaging, WNT3A-conditioned medium, mouse C2C12, NPC library (AID 1117326; in the data active means nuclear beta-catenin stimulation mostly above about 4.2%, no sharp cut-off; inactive means mostly below about 10%; further: reference of the scale not given here); conditions: stronger effect = higher value
[3] = stimulators of insulin release from INS-1E, primary screen, cell-based, 5 mM glucose, NPC library (AID 1117329;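 active means compound raises insulin release from rat beta cells at 5 mM glucose, no numeric limit stated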; further: reference of the scale not given here); conditions: rat INS-1E insulin secretion, at 10 µM, stronger effect = higher value
[4] = growth inhibition of GSK3B-pretreated HCT116 cells – cell-based, CellTiter-Glo, 0.2 to 20 µM (AID 1117336;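 active means compounds lowering colon cancer cell viability after pretreatment blocking the GSK3B kinase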); conditions: HCT116 viability after GSK3B inhibitor, at 20 µM, stronger effect = higher value
[5] = inhibition of endothelial tube formation, primary screen, imaging, VEGF stimulated, CD31 staining, tube area, NPC library (AID 1117340;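 active means compound that reduces growth-factor-driven endothelial tube area in a mixed cell culture, no cutoff stated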); conditions: VEGF-stimulated ADSC/ECFC co-culture, at 10 µM, stronger effect = higher value
[6] = glucagon-like peptide 1 release enhancers, primary assay, NCI-H716 cell line, NPC library (AID 1117341;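 active means compound raises GLP1 secretion from the human gut endocrine cells, with no numeric limit stated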; further: reference of the scale not given here); conditions: NCI-H716 cells, at 10 µM, stronger effect = higher value
[7] = HCT116 colon cancer cell growth inhibition, primary screen, CellTiter-Glo luminescence, NPC library (AID 1117342;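 active means compounds that lower survival of HCT116 colon cancer cells in the luminescence readout, no numeric limit stated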); conditions: at 20 µM (top of the series)
[8] = CellTiter-Glo luminescent readout of SW480 viability loss, NPC library primary (AID 1117343;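 active means compounds that lower viability of the colon cancer cells in the luminescence readout, with no numeric limit stated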); conditions: CellTiter-Glo luminescence; at 20 µM (top of the series)
[9] = decreased DLD-1 cellular survival, CellTiter-Glo luminescent readout, NPC compound collection, primary HTS (AID 1117346;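 active means compounds that lower survival of DLD-1 colon cancer cells in the luminescence readout, no cutoff given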); conditions: DLD-1 viability, CellTiter-Glo luminescence; at 20 µM (top of the series)
[10] = biological target: 6-phosphogluconate dehydrogenase, decarboxylating (Homo sapiens) (UniProt P52209); assay: 6PGD enzyme inhibitors, primary screen, biochemical, human, recombinant enzyme, NADPH absorbance (AID 1159550;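 active means at least 20% inhibition of 6-phosphogluconate dehydrogenase activity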); conditions: recombinant 6PGD, NADPH absorbance 341 nm; at 10 µM; stronger effect = higher value
6-phosphogluconate dehydrogenase, decarboxylating (Homo sapiens), sequence (P52209 whole entry, looked up): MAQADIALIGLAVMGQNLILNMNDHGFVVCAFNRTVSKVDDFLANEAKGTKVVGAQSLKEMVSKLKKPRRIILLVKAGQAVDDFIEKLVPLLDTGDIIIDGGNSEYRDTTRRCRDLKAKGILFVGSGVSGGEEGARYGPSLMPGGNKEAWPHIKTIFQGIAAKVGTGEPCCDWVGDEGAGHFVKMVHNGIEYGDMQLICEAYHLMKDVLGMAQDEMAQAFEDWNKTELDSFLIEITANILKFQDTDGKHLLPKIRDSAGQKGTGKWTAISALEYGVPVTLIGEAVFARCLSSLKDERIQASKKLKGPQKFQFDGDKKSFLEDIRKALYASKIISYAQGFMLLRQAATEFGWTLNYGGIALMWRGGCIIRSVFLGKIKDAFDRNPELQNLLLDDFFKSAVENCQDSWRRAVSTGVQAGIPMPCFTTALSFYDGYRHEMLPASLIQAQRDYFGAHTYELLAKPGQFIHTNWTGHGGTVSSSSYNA

NC(N)=N/N=C/c1c(Cl)cccc1Cl
parasite load remaining [1]: 15.7% (inactive) and 61% (inactive) and 36.4% (inactive)
viability [1]: 48.5% and 89.8% and 102%
nuclear beta-catenin stimulation ([2]; at 10 µM): -0.1% (inactive)
nuclear beta-catenin stimulation ([2]; stimulation, at 2 µM): -1.1%
insulin secretion stimulation [3]: -0.5% (inactive)
viability decrease [4]: 60% (active)
tube area decrease [5]: 18.2% (inactive)
GLP1 secretion stimulation [6]: 2.1% (inactive)
inhibition of viability [7]: 80.7% (active)
viability decrease (inhibition) [8]: 99.6% (active)
viability decrease (inhibition) [9]: 45.4% (inactive)
inhibition [10]: 14% (inactive)

Nc1ccc(S(N)(=O)=O)cc1
parasite load remaining [1]: 105% (inactive) and 77.1% (inactive) and 50.7% (inactive)
viability [1]: 101% and 73.5% and 90.2%
nuclear beta-catenin stimulation ([2]; at 10 µM): 0.6% (inactive)
nuclear beta-catenin stimulation ([2]; stimulation, at 2 µM): 0.5%
insulin secretion stimulation [3]: -1.2% (inactive)
viability decrease [4]: 3.9% (inactive)
tube area decrease [5]: -8.1% (inactive)
GLP1 secretion stimulation [6]: 2.3% (inactive)
inhibition of viability [7]: -0.4% (inactive)
viability decrease (inhibition) [8]: 6.8% (inactive)
viability decrease (inhibition) [9]: 25.1% (inactive)
inhibition [10]: 7.71% (inactive)

COc1cc([C@H]2Oc3cc([C@H]4Oc5cc(O)cc(O)c5C(=O)[C@@H]4O)ccc3O[C@@H]2CO)ccc1O
parasite load remaining [1]: 75.8% (inactive)
viability [1]: 93%
nuclear beta-catenin stimulation ([2]; at 10 µM): 3.7% (inactive)
nuclear beta-catenin stimulation ([2]; stimulation, at 2 µM): 0.8%
insulin secretion stimulation [3]: 1.8% (inactive)
viability decrease [4]: -35.4% (inactive)
tube area decrease [5]: 4.2% (inactive)
GLP1 secretion stimulation [6]: 2.1% (inactive)
inhibition of viability [7]: 18.7% (inactive)
viability decrease (inhibition) [8]: 16.2% (inactive)
viability decrease (inhibition) [9]: -3.4% (inactive)
inhibition [10]: 9.07% (inactive)
